uPA generation – inhibitors of cell surface uPA generation; cell surface uPA generation assay, qHTS; actives 0.31% (n = 330,000); Potency, µM (doses to about 38.3 µM), for inactives: top-dose activity change, negative = inhibition, usual class: inhibitors; AID 540303; active = well fitted inhibition curve with a large enough effect; inconclusive = small, poorly fitted or top-dose-only effect; inactive = no such curve, though single readings can be large or run the other way; tested in mouse RAW 264.7 cells; note: % is set by controls: 0 for no effect and ±100 for the full control effect; nearly all actives have a fitted effect of over 55% in size
ELG1 genotoxic – induces genotoxicity in HEK293T cells with luciferase-tagged ELG1; HEK293T ELG1-luciferase reporter, luminescence, 16 h; Potency, µM (highest dose often 46 µM), without a hit: at the highest dose activity change, positive = activation, hits mostly activators; actives 1.3% (n = 330,000); AID 504466; note: % of control where 0% means no effect; nearly all actives have a fitted effect of over 60% in size
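DMSO vehicle served as control against compound-treated ELG1-luciferase HEK293T cells; exposure lasted 16 hr at 37 °C and 5% CO2, followed by ONE-Glo luminescence detection after 30 min.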
Rab9 prom act – activators of Rab9 promoter; Huh7 Rab9 promoter-luciferase reporter, luminescence, 24 h; Potency, µM (titrated, usually from 9.22 µM), for the others: top-dose activation, negative = inhibition, hits mostly activators; actives 2.8% (n = 320,000); AID 485297; note: % of control where 0% means no effect; nearly all actives have a fitted effect of over 60% in size
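Measured in stably transfected Huh7 cells bearing a Rab9 promoter–luciferase construct: 24 h compound treatment at 37 °C, followed by luminescence detection.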
NPC1 prom act – activates the NPC1 promoter; Huh7 NPC1 promoter luciferase reporter, 24 h; AID 485313; Potency, µM (series often up to 9.22 µM), for inactives: at the highest dose activation, most hits filed as activators; actives 2.4% (n = 320,000); note: % of control where 0% means no effect; nearly all actives have a fitted effect of over 60% in size
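In 1536-well qHTS, Huh7 cells harboring an NPC1 promoter–luciferase construct received compound for 24 h; activation was quantified by luminescence following luciferase reagent addition.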
SMN2 splice up – SMN2 splice variant enhancement. HEK293 SMN2-luciferase splicing reporter, luminescence, 30-36 h. Potency, µM (titrated, usually from 46.1 µM), for inactives: at the top dose activity change, positive = activation, usual class: activators. actives 2.8% (n = 210,000). AID 1458; note: % of control where 0% means no effect; nearly all actives have a fitted effect of over 55% in size
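HEK293 cells carry an SMN2 minigene-luciferase reporter in which exon 7 inclusion puts luciferase in frame. Cells were seeded at 2000 cells/well, attached for 10-12 hours, then exposed to compounds for 30-36 hours at 37C before ONE-Glo luminescence.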
FLuc counter – counter-screen for miR-21 project: firefly luciferase inhibitors or activators | P08659 | actives 6.9% (n = 360,000) | AID 588342 | Potency, µM (doses to about 57.5 µM), without a hit: at the top dose activity change, negative = inhibition, usual class: inhibitors | purified FLuc, Km substrates, luminescence inhibition;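 note: plate controls were vehicle for no effect and reference inhibitor for full effect; nearly all actives have a fitted effect of over 55% in size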
Target sequence (P08659 whole entry, looked up): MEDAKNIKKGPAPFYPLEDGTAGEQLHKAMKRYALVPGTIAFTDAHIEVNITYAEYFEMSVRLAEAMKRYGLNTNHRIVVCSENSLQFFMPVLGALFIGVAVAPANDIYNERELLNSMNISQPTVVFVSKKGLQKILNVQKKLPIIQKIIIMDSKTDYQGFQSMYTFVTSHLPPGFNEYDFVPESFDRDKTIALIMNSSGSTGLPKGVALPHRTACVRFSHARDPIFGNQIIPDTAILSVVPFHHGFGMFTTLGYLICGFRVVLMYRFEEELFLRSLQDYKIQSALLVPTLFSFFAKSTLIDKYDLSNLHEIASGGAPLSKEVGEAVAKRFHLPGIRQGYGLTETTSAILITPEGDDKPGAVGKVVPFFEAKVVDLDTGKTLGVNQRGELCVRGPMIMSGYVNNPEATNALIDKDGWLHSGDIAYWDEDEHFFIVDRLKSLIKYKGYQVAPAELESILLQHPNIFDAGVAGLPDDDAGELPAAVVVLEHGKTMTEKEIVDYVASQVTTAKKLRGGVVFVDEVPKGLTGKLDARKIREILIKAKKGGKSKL
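Purified P. pyralis luciferase (10nM final) with 10uM D-luciferin and 10uM ATP (Km levels) in 50mM Tris acetate pH 7.5, 10mM Mg acetate, 0.01% Tween-20, 0.05% BSA; qHTS 6-point titration, ~60 µM downward; luminescence read.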
* = called active by the depositor. Only some compounds are listed: those with a hit (about 7.3% of all), similar ones and a draw of the others. Unless noted, calls come from the whole dose curve; as a rule, active = well fitted curve in the direction sought with a large enough effect; inconclusive = small, poorly fitted or top-dose-only effect, or another doubt; inactive = no such curve, though single readings can be large; an effect the other way counts as inactive or inconclusive. Potency is the fitted concentration of half-maximal effect.

What do the screens show for `Cc1cc(=O)oc2c3c(cc(OCC(=O)NCCCn4ccnc4)c12)OC(C)(C)CC3`?
uPA generation: -3.5%; ELG1 genotoxic: 11.9%; Rab9 prom act: -9.7%; NPC1 prom act: -3.4%; FLuc counter: 3.3%

What do the screens show for `COC(CNC(=O)c1coc2nc3ccccc3nc12)OC`?
uPA generation: -1.7%; ELG1 genotoxic: 0.7%; Rab9 prom act: -0.3%; NPC1 prom act: 1.7%; FLuc counter: 10.7µM*

Results for Fc1ccc(-n2nnc(-c3cccnc3)n2)cc1 ?
uPA generation: -14.9%; ELG1 genotoxic: inconclusive; Rab9 prom act: 3.16µM*; NPC1 prom act: inconclusive; FLuc counter: 15.1µM*

What do the screens show for `COc1cccc(-c2noc(-c3ccoc3C)n2)c1`?
uPA generation: 3.7%; ELG1 genotoxic: inconclusive; Rab9 prom act: 2.51µM*; NPC1 prom act: inconclusive; FLuc counter: 6.75µM*

How did Cc1cccc(-n2ncc3c(NCCCN4CCCC4=O)ncnc32)c1 do in these assays?
uPA generation: 5.2%; ELG1 genotoxic: 6.1%; Rab9 prom act: inconclusive; NPC1 prom act: inconclusive; SMN2 splice up: -10.0%; FLuc counter: inconclusive

What do the screens show for `CCCc1cc2c(=O)c(-c3ccccn3)c(C)oc2cc1O`?
uPA generation: -6.7%; ELG1 genotoxic: 11.3%; Rab9 prom act: 3.0%; NPC1 prom act: 12.5%; SMN2 splice up: 0.2%; FLuc counter: inconclusive

Results for COc1ccccc1N1CCN(C(=O)CN2C(=O)COc3ccc(S(=O)(=O)N4CCCC4)cc32)CC1 ?
SMN2 splice up: inconclusive; FLuc counter: -1.1%

Results for COC(=O)c1ccc(-n2cc(-c3ccc(OC)cc3)[nH]c2=S)cc1 ?
uPA generation: 11.9%; ELG1 genotoxic: 11.0%; Rab9 prom act: 0.0%; NPC1 prom act: -0.7%; SMN2 splice up: 11.2%; FLuc counter: inconclusive

What do the screens show for `COc1ccc(/C=N/OC(=O)Nc2ccccc2)cc1[N+](=O)[O-]`?
uPA generation: -5.8%; ELG1 genotoxic: 11.9%; Rab9 prom act: 23.4%; NPC1 prom act: 6.0%; SMN2 splice up: 20.0%; FLuc counter: 15.1µM*

How did O=C(CCNS(=O)(=O)c1ccc2c(c1)CCN2C(=O)C1CC1)Nc1ccc(F)cc1F do in these assays?
FLuc counter: 4.3%

How did CC(C)C(=O)Nc1cccc(NC(=O)c2cc3ccccc3o2)c1 do in these assays?
uPA generation: -6.2%; ELG1 genotoxic: inconclusive; Rab9 prom act: inconclusive; NPC1 prom act: inconclusive; SMN2 splice up: 17.8µM*; FLuc counter: 6.01µM*

How did O=C(/C=C/c1c(F)cccc1Cl)Nc1ccc(S(=O)(=O)Nc2ncccn2)cc1 do in these assays?
uPA generation: 1.2%; ELG1 genotoxic: 11.4%; Rab9 prom act: -2.6%; NPC1 prom act: 0.2%; FLuc counter: inconclusive

What do the screens show for `CC(=O)Oc1ccc(C(=O)Nc2cccc(C(=O)Nc3ccccc3C(=O)O)c2)cc1`?
uPA generation: 3.1%; ELG1 genotoxic: -5.6%; Rab9 prom act: 1.7%; NPC1 prom act: -3.3%; FLuc counter: 10.7µM*

How did O=S(=O)(c1ccc2oc(=S)[nH]c2c1)N1CCCCC1 do in these assays?
uPA generation: 13.1%; ELG1 genotoxic: -2.4%; Rab9 prom act: -4.0%; NPC1 prom act: 1.9%; FLuc counter: -9.0%

How did COC(=O)c1sc(NC(=O)c2ccco2)nc1C do in these assays?
uPA generation: -0.2%; ELG1 genotoxic: 16.2%; Rab9 prom act: 21.9%; NPC1 prom act: 14.3%; SMN2 splice up: 8.0%; FLuc counter: inconclusive

What do the screens show for `O=Cc1ccc(OCC(=O)N2CCOCC2)cc1`?
uPA generation: -3.0%; ELG1 genotoxic: 0.6%; Rab9 prom act: 1.0%; NPC1 prom act: -3.4%; FLuc counter: -3.3%

Results for CN(C)C(=O)c1ccc(-c2cc(C(F)(F)F)nn2C)s1 ?
uPA generation: 5.2%; ELG1 genotoxic: inconclusive; Rab9 prom act: inconclusive; NPC1 prom act: 3.55µM*; FLuc counter: 15.1µM*

How did CCOc1ccccc1CNC(=O)CCn1ccc2cc(S(=O)(=O)N3CCC(C)CC3)ccc21 do in these assays?
FLuc counter: -1.9%

How did O=S(=O)(c1cccc2nsnc12)N1CCc2ccccc21 do in these assays?
ELG1 genotoxic: inconclusive; Rab9 prom act: 3.55µM*; NPC1 prom act: inconclusive; SMN2 splice up: inconclusive; FLuc counter: 21.3µM*

What do the screens show for `Cc1ccc(CSC2=Nc3ccccc3C3=NC(CCC(=O)NC4CCCCC4)C(=O)N23)cc1` (centres undefined)?
FLuc counter: 2.9%

Results for O=C1C2C3C=CC(CC3)C2C(=O)N1/N=C/c1ccc(O)cc1 (centres undefined) ?
uPA generation: -22.8%; ELG1 genotoxic: inconclusive; Rab9 prom act: 25.5%; NPC1 prom act: inconclusive; SMN2 splice up: 2.5%; FLuc counter: 15.1µM*

What do the screens show for `CCOc1ccc(NC(=O)c2ccc(NC(=O)Cc3n[nH]c(=O)c4ccccc34)cc2)cc1`?
uPA generation: -0.7%; ELG1 genotoxic: 9.2µM*; Rab9 prom act: -0.7%; NPC1 prom act: 2.5%; FLuc counter: -17.2%

What do the screens show for `COc1ccccc1NC(=O)Nc1nc(C(C)(C)C)cs1`?
uPA generation: 1.3%; ELG1 genotoxic: -4.2%; Rab9 prom act: 15.2%; NPC1 prom act: -2.6%; SMN2 splice up: 5.8%; FLuc counter: 8.49µM*

Results for C(=N\n1cnnc1)/c1cn(-c2cccs2)nc1-c1ccccc1 ?
uPA generation: -10.3%; ELG1 genotoxic: inconclusive; Rab9 prom act: 8.2%; NPC1 prom act: 14.0%; SMN2 splice up: inconclusive; FLuc counter: 7.57µM*

How did O=C(c1cc2cc(Cl)ccc2o1)N1CCCCCC1 do in these assays?
uPA generation: -2.0%; ELG1 genotoxic: 12.8%; Rab9 prom act: 3.98µM*; NPC1 prom act: inconclusive; FLuc counter: 2.5%

Results for CCCc1cc(=O)[nH]c(Nc2cc(Cl)ccc2OC)n1 ?
SMN2 splice up: -3.6%; FLuc counter: -3.2%

What do the screens show for `CC1CCN(S(=O)(=O)c2ccc(NC(=O)[C@@H]3CCCN3C(=O)c3cccs3)cc2)CC1`?
uPA generation: -0.8%; ELG1 genotoxic: -0.8%; Rab9 prom act: -3.5%; NPC1 prom act: -7.3%; FLuc counter: 3.6%

Results for CC(=O)c1cccc(NC(=O)C(OC(=O)/C=C/c2ccc3c(c2)OCO3)c2ccccc2)c1 (centres undefined) ?
uPA generation: -0.1%; ELG1 genotoxic: 27.4%; Rab9 prom act: 1.0%; NPC1 prom act: 7.1%; SMN2 splice up: 0.3%; FLuc counter: 13.5µM*

What do the screens show for `Cn1cc(CCNC(=O)c2ccc3nc(Cc4ccccc4F)oc3c2)cn1`?
uPA generation: 1.9%; ELG1 genotoxic: inconclusive; Rab9 prom act: 1.58µM*; NPC1 prom act: 2.51µM*; FLuc counter: 5.36µM*

Results for Cc1cc(C)c2nc(N3CCN(C(=O)c4ccco4)CC3)sc2c1 ?
uPA generation: -0.4%; ELG1 genotoxic: 5.0%; Rab9 prom act: inconclusive; NPC1 prom act: 26.7%; FLuc counter: 16.9µM*

How did COc1cc(C(C)=O)ccc1OCc1cc(C(=O)N2CCSCC2)no1 do in these assays?
uPA generation: 2.2%; ELG1 genotoxic: 3.3%; Rab9 prom act: 3.9%; NPC1 prom act: 9.4%; FLuc counter: -3.0%

Screens: PubChem, National Center for Advancing Translational Sciences (NCATS)
